# In the library only some 3.4% were active in any assay of this set; here they are far more common.
# SMARCA2 act: SMARCA2 function activation, primary screen; MG213 cells, MMTV-luciferase reporter, dexamethasone, overnight; activation, % at 9.1 µM; actives 1% (n = 370,000); AID 652017; in the data active = activation above about 7.8%
# GAA850 FXN act: increases GAA850 frataxin promoter reporter activity; actives 0.56% (n = 360,000); HEK293 lucGAA850 FXN promoter luciferase reporter, 24 h; percent of 10 µM SAHA response; AID 540364; activation, % at 6 µM;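 active = activation above the average of all compounds screened plus 3 SD, cutoff fixed separately per campaign, cut at about 7.5% in these data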
# GalR3 antag: blocks the human galanin receptor 3 | O60755 | HEK293 GalR3-CNG cAMP membrane potential fluorescence; galR3 body fused to GalR1 C-terminus | inhibition, % at 3 µM | actives 0.44% (n = 360,000) | AID 651719;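 active = inhibition above the screen-wide average plus 3 SD, cut at about 13% in these data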;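 also: forskolin and galanin both at EC90 stimulate the cells; cAMP rise reported by CNG channel membrane potential dye signal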
# Gli-Sufu block: blocks Gli-Sufu signaling in a luciferase reporter. Sufu-KO-LIGHT fibroblasts, Gli luciferase reporter luminescence. inhibition, % at 5 µM. actives 0.74% (n = 340,000);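 active = inhibition above about 55%, limit read from the data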
# Cardio protect: protects H9c2 cardiomyocytes from peroxide injury. AID 588492. actives 0.63% (n = 360,000). protection from H2O2 cell death, % at 20 µM. H2O2 injury protection, ATPLite, 2 h;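 active = compounds giving at least 50% protection of heart cells from peroxide-induced death in the single-dose screen, raw or plate-pattern-corrected value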
# NR2F2 inh: inhibitors of human COUP-TFII (NR2F2); HEK293T NGFI-A luciferase reporter, luminescence; inhibition, % at 8.6 µM; actives 0.7% (n = 370,000);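 active = inhibition above a per-plate cutoff, mean inhibition of test wells between control levels plus 3 SD, cut at about 38% in these data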;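 also: cells cotransfected with COUP-TFII expression vector driving the NGFI-A reporter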
# Target sequence (P24468 whole entry, looked up): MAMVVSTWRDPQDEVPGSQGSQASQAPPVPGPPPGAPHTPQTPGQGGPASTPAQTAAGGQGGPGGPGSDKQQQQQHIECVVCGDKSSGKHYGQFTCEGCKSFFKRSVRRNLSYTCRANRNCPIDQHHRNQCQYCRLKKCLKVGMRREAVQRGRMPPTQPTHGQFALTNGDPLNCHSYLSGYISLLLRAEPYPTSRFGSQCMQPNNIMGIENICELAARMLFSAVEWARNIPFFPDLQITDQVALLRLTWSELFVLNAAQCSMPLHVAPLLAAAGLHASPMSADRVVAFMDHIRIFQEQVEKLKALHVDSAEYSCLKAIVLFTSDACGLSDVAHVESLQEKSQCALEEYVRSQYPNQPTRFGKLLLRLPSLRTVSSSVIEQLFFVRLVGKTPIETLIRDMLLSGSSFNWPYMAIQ
# VP16 Luc counter: VP16 inhibition counter-screen for COUP-TFII; shares compounds with NR2F2 inh; HEK293 Gal4-VP16 luciferase reporter, luminescence; inhibition, % at 8.5 µM; actives 25% (n = 2,500); AID 687007; in the data active = inhibition above about 13%
# NR2F2 inh conf: COUP-TFII (NR2F2) inhibition, confirmation assay; shares compounds with NR2F2 inh; HEK293 NGFI-A luciferase reporter, luminescence; inhibition, % at 8.5 µM; actives 45% (n = 2,500); AID 687008;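 active = mean inhibition over three repeats above a set limit taken from the earlier primary screen, cut at about 38% in these data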
# Hits are given with their value; 0 = inactive; - = no result shown.
SMILES,SMARCA2 act,GAA850 FXN act,GalR3 antag,Gli-Sufu block,Cardio protect,NR2F2 inh,VP16 Luc counter,NR2F2 inh conf
CCCC/C(C)=N/NC(=O)CN(c1ccc(Br)cc1)S(=O)(=O)c1ccccc1,0,0,0,0,0,0,-,-
O=C1C(=O)c2cccnc2-c2ncccc21,0,-,0,-,0,103,97,112
CC(=O)NC1C(=O)N(Cc2ccccc2)c2ccc(Br)cc21 (centres undefined),0,0,0,0,0,38,0,0
Cc1ccc2oc(-c3cccc(NC(=S)NC(=O)/C=C/c4ccco4)c3)nc2c1,0,0,0,0,0,47,0,0
CC(=O)c1ccc(NC(=O)c2ccc(C)c(S(=O)(=O)N3CCOCC3)c2)cc1,0,0,0,0,0,0,-,-
Cc1cc(C(=O)Nc2ccc(Cl)cc2)c(C)n1-c1ccccc1,0,0,0,69.5,0,86.0,80.8,98.9
CCOC(=O)c1csc(NC(=O)C2CCCN(S(=O)(=O)c3ccc([N+](=O)[O-])cc3)C2)n1 (centres undefined),0,-,-,-,-,46,0,0
CCOC(=O)c1oc2ccccc2c1NC(=O)CCl,0,0,0,0,0,0,-,-
CN(C(=O)CC1C(=O)NCCN1Cc1ccc(F)c(F)c1)C1CCCCC1 (centres undefined),0,0,0,0,0,0,-,-
CCN(CC)S(=O)(=O)c1cccc(NC(=O)c2ccc(Br)cc2)c1,0,0,0,0,0,39,0,0
O=Cc1s/c(=N\S(=O)(=O)c2ccccc2)n(CCCCl)c1Cl,0,0,0,0,0,60,62,46
COc1ccccc1OCC(=O)Nc1ccncc1,0,0,0,0,0,0,-,-
Cc1[nH]nc(C(F)(F)F)c1N=NN1CCOCC1,0,0,0,0,0,49,0,46
Cc1cc(Cl)ccc1OCC(=O)Nc1ccncc1,0,0,55,0,0,40,0,0
O=C(O)c1cc(N2CCCC2)ccn1,0,0,0,0,0,0,-,-
CCc1ccccc1NC(=O)CN1CCN(C(=O)CNC(=O)Cc2cccc3ccccc23)CC1,0,0,0,0,0,0,-,-
O=C(CNC(=O)c1ccccc1)N=Nc1c(O)[nH]c2ccc(Br)cc12,0,0,0,0,0,0,-,-
COc1ccccc1N1CCN(C(=O)CCNC(=O)c2ccco2)CC1,0,0,0,0,0,0,-,-
CC(C#Cc1ccc2c(c1)COc1c3ccccc3nn1-2)OC(C)(C)C (centres undefined),0,0,0,0,0,0,-,-
O=C(Nc1ccncc1)C1CCN(S(=O)(=O)c2c(Cl)cccc2Cl)CC1,0,0,0,0,0,0,-,-
Cc1ccccc1-c1cc(C(=O)NCc2cccs2)nn1CC1CC(c2cccc([N+](=O)[O-])c2)=NO1 (centres undefined),0,0,0,0,0,0,-,-
COC(=O)[C@]1(C)N[C@H](CN(C)C(=O)NC(C)C)[C@@H]2C(=O)N(Cc3ccccc3)C(=O)[C@@H]21,0,0,0,0,0,0,-,-
CCc1c(C)nc2ncnn2c1NCCc1ccccc1,0,0,0,0,0,0,-,-
O=C(Nc1cccc(S(=O)(=O)N2CCCCC2)c1)c1ccc2c(=O)n3c(nc2c1)CCCCC3,0,0,0,0,0,44.9,0,48.8
CCN(CC)S(=O)(=O)c1cccc(C(=O)Nc2ccc(C#N)cc2)c1,0,0,0,0,0,55,0,40
COc1ccccc1C(=O)NC1CCCCN(Cc2cccc(Cl)c2)C1=O (centres undefined),0,-,-,-,-,0,-,-
CCC(C(=O)NCc1ccccc1)n1c(CSCCOc2ccccc2)nc2ccccc21 (centres undefined),0,-,0,-,-,58,0,0
COc1cccc(-c2nnc3n2N=C(C(C)(C)C)CS3)c1,0,0,0,0,0,45,27,41
COc1ccc(-n2c(CN3CCN(Cc4ccccc4)CC3)nc3ccc([N+](=O)[O-])cc3c2=O)c(OC)c1,0,0,0,0,0,0,-,-
